Common to all, as to type: functional
Test [1] concerns Plasmodium falciparum. The experiment in a line: GSK_TCMDC: Inhibition of Plasmodium falciparum 3D7 in whole red blood cells, using parasite LDH activity as an index of growth. Test compounds present at 2uM.
In test [2] the test system is Plasmodium falciparum. The experiment in a line: GSK_TCMDC: Inhibition of Plasmodium falciparum Dd2 in whole red blood cells, using parasite LDH activity as an index of growth. Test compounds present at 2uM.
For the next test, the system named is HepG2. The experiment in a line: GSK_TCMDC: Percent inhibition of human HepG2 cell line. Test compounds present at 10uM.

What is called Inhibition is the drop in the measured response relative to a control, in per cent.

In the case of `Cc1ccc2nc(N/C(N)=N/C(=O)NC3CCCCC3)nc(C)c2c1`, the Inhibition turned out to be 99% with Plasmodium falciparum [1], 94% in the test with Plasmodium falciparum [2] and 8% with HepG2.
The corresponding values for `Cl.N=C(NCCc1ccc(Cl)c(Cl)c1)c1ccc2ccccc2c1` are 100%, 29% and 60%.
The corresponding values for `CC(=O)c1cccc(NC(=O)N2CCCN(CCCCCNC(=O)/C=C/c3ccc(Cl)c(Cl)c3)CC2)c1` are 93%, 0% and 13%.
The corresponding values for `O=c1nc(C=Cc2ccc(Br)cc2)oc2ccccc12` are 97%, 66% and 0%.
Turning to `Cc1cc(CNCCCCCNCc2cccc([N+](=O)[O-])c2)ccc1O`, the Inhibition is 98% in the test with Plasmodium falciparum [1], 0% with Plasmodium falciparum [2] and 14% with HepG2.
The like results for `CC(C)CNCc1ccc(-c2ccc(CN(CCCN3CCN(C)CC3)C(=O)/C=C/c3ccccc3)cc2)cc1.O=C(O)C(F)(F)F` were, in that order, 99%, 93% and 57%.
As to `CN(C)C(=O)c1ccc(CN(Cc2cccc(OC(C)(C)C)c2)Cc2ccc3c(c2)OCCO3)cc1`, the Inhibition in the test with Plasmodium falciparum [1] is 96%; with Plasmodium falciparum [2], 96%; with HepG2 it was 0%.
Take `O=C(Nc1cccc(CN2CCN(Cc3ccc(O)cc3)CC2)c1)c1cc2ccccc2o1.O=C(O)C(F)(F)F`: the Inhibition in the test on Plasmodium falciparum [1] is recorded as 81%; with Plasmodium falciparum [2], 12%; in the test with HepG2, 8%.
With `O=C(Nc1ccccc1O)C1CCN(c2ncnc3cc(-c4ccc(F)cc4)sc23)CC1`, the Inhibition came out at 97% in the test with Plasmodium falciparum [1], 94% in the test with Plasmodium falciparum [2] and 10% in the test on HepG2.
In the case of `O=C(/C=C/c1ccc(Cl)c(Cl)c1)NCCCCCN1CCC(NC(=O)Nc2ccc(C(F)(F)F)cc2)CC1`, the results for the Inhibition in the test with Plasmodium falciparum [1], in the test on Plasmodium falciparum [2] and in the test on HepG2 were 94%, 34% and 58%, respectively.
The like results for `CCCCCCN1CCC(CNCc2cccc([N+](=O)[O-])c2)CC1.O=C(O)C(F)(F)F` were, in that order, 95%, 15% and 16%.
The like results for `CC1=NN(c2ccc(C)c(C)c2)C(=O)C1=NNc1cccc(-c2cccc(NC(=O)OC(C)(C)C)c2)c1O` were, in that order, 94%, 21% and 39%.
As to `COc1cc(-c2nc3c4ccccc4c4ccccc4c3[nH]2)cc(OC)c1OC`, the Inhibition in the test on Plasmodium falciparum [1] was 90%; in the test with Plasmodium falciparum [2], 10%; with HepG2 it was 4%.
The corresponding values for `COc1ccc(-c2cnc3[nH]cc(-c4ccc(C(=O)O)c(C)c4)c3c2)cn1.O=C(O)C(F)(F)F` are 99%, 99% and 23%.
The corresponding values for `Cc1ccc(Cn2nc(Cl)c(N3CCCNCC3)cc2=O)cc1NC(=O)Nc1ccc(-c2ccccc2)cc1.O=C(O)C(F)(F)F` are 100%, 55% and 90%.
The like results for `Cc1ccc(NC(=O)c2ccc3ncccc3c2)cc1OC1CCN(CCC(C)C)C1.O=C(O)C(F)(F)F` (stereo not drawn) were, in that order, 98%, 62% and 5%.
On to `COc1ccc(Nc2nccc(N3CCC(NC(=O)Nc4cc(C)ccc4C)C3)n2)cc1` (stereo not drawn), for which the Inhibition in the test with Plasmodium falciparum [1] came out at 91%; in the test with Plasmodium falciparum [2], 37%; with HepG2 it was 10%.
The corresponding values for `CC1CC(C)CN(CC(O)CNC(=O)Nc2ccc(Br)cc2)C1.O=C(O)C(F)(F)F` (stereo not drawn) are 94%, 44% and 13%.
For `CC(C)CNCc1ccc(-c2cccc(CN(C(=O)NCCc3ccccc3)C3CCN(Cc4ccccc4)CC3)c2)cc1.O=C(O)C(F)(F)F`, the Inhibition is reported as 100% with Plasmodium falciparum [1], 94% with Plasmodium falciparum [2] and 91% with HepG2.
The like results for `CCn1c(-c2nonc2N)nc2c(-c3cccc(NC(=O)NC45CC6CC(CC(C6)C4)C5)c3)ncc(OCCCN)c21.O=C(O)C(F)(F)F` were, in that order, 94%, 63% and 100%.
The corresponding values for `COc1ccc2ncc(F)c(CCN3CCC(NCc4ccc5c(c4)CCO5)CC3)c2n1.Cl` are 100%, 30% and 20%.
The corresponding values for `Cc1cccc(Nc2nc(N)c3ccccc3n2)c1.Cl` are 99%, 49% and 1%.
As to `CS(=O)(=O)c1ccc2[nH]c(-c3cc(-c4ccc(OCCN5CCOCC5)cc4)cnc3N)nc2c1.O=C(O)C(F)(F)F`, the Inhibition in the test with Plasmodium falciparum [1] amounted to 100%; in the test on Plasmodium falciparum [2] it was 99%; in the test on HepG2 it was 43%.
The corresponding values for `Cc1ccc(NC(=O)c2ccc3nccnc3c2)cc1OC1CCN(Cc2ccc(F)cc2)CC1.O=C(O)C(F)(F)F` are 87%, 24% and 16%.
For the compound `Br.CCC(CCON1C(N)=NC(N)=NC1(C)C)c1ccc(Cl)cc1` (stereo not drawn), the Inhibition is 94% in the test on Plasmodium falciparum [1], 95% in the test on Plasmodium falciparum [2] and 66% in the test on HepG2.
The corresponding values for `Cc1cc(NC(=O)c2ccco2)ccc1OC1CCN(Cc2ccc(F)cc2)C1.O=C(O)C(F)(F)F` (stereo not drawn) are 96%, 92% and 5%.
Consider `CCc1cccc(C)c1-n1nc(-c2cc(C(C)(C)C)oc2C)cc1N`, for which the Inhibition was found to be 95% in the test on Plasmodium falciparum [1], 95% with Plasmodium falciparum [2] and 4% in the test with HepG2.
Take `COc1ccc(C(=O)CCC(=O)N(CCSC(C)(C)C)Cc2ccc(-c3ccc(CNCCc4ccc(S(C)(=O)=O)cc4)cn3)cc2)cc1F.O=C(O)C(F)(F)F`: the Inhibition in the test with Plasmodium falciparum [1] was determined as 98%; in the test with Plasmodium falciparum [2], 42%; in the test with HepG2 it was 9%.
The like results for `COc1ccc(Nc2cc(C)nc(NCc3ccc4c(c3)OCO4)n2)cc1` were, in that order, 99%, 78% and 26%.
Regarding `COc1c(C2CCN(CCCCNC(=O)c3ccc(-c4ccc(C#N)cc4)cc3)CC2)ccc2c1C(C)(C)CCC2(C)C`, the Inhibition is 100% with Plasmodium falciparum [1], 86% in the test on Plasmodium falciparum [2] and 98% in the test with HepG2.
For `CN(C)CCNCc1cccc(-c2ccc3c(Nc4ccc(Oc5ccccc5)cc4)ccnc3c2)c1`, the results for the Inhibition in the test on Plasmodium falciparum [1], in the test with Plasmodium falciparum [2] and in the test with HepG2 were 100%, 99% and 31%, respectively.
